In the library only some 12% were active in any assay of this set; here they are far more common.
BAZ2B block – blocks human BAZ2B; AlphaScreen BAZ2B-H3K14Ac peptide displacement; Potency, µM (series often up to 114 µM), actives largely listed as inhibitors; hit rate 4.4% among 360,000; AID 504333; also: nearly all actives have a fitted effect of over 60% in size
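Multi-concentration screen (max 110 uM) measuring displacement of acetylated histone H3 peptide from BAZ2B by AlphaScreen, using 50 nM protein, 50 nM peptide and 10 ug/mL streptavidin donor plus Ni-chelate acceptor beads.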
JMJD2A Tudor – blocks the human JMJD2A Tudor domain | O75164 | AlphaScreen JMJD2A-Tudor / H3K4me3 peptide binding | Potency, µM (highest dose often 114 µM), usual class: inhibitors | hit rate 4.4% among 390,000; also: nearly all actives have a fitted effect of over 50% in size
Sfp PPTase inh – inhibitors of Bacillus subtilis Sfp phosphopantetheinyl transferase; AID 1490; Potency, µM, most hits filed as inhibitors; Biochemical Sfp PPTase activity, qHTS; hit rate 3.5% among 310,000;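 also: the enzyme is Sfp with the accession as filed and its product quenches rhodamine fluorescence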
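Fluorescence-quenching assay: 15 nM Sfp-PPTase preincubated 15 min at room temperature with compound, then 5 uM rhodamine-CoA and 12.5 uM BHQ-2-labelled YbbR peptide added. Fluorescence (ex 525/em 598 nm) read at start and after 30 min; difference gives rate.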
TDP1 inh – blocks human tyrosyl-DNA phosphodiesterase 1. recombinant TDP1, AlphaScreen DNA substrate cleavage. Potency, µM (series often up to 130 µM), actives largely listed as inhibitors. hit rate 0.28% among 350,000. AID 485290; also: nearly all actives have a fitted effect of over 40% in size
Target sequence (Q9NUW8 whole entry, looked up): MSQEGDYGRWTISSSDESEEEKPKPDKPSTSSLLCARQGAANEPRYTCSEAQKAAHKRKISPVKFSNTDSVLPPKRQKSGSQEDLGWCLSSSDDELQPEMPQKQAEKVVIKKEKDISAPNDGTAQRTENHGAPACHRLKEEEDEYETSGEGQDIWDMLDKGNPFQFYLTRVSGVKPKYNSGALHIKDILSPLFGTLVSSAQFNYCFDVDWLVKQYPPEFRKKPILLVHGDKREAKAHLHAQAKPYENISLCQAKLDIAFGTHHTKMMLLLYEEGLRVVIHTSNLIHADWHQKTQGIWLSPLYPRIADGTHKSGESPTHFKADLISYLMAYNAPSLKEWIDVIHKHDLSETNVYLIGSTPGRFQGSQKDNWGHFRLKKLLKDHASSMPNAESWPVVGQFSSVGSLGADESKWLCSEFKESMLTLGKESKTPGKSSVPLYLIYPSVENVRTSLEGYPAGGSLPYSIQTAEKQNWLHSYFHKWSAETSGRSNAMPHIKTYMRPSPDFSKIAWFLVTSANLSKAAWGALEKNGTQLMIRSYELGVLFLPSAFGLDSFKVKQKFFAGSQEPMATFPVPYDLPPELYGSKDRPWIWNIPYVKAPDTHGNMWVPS
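Signal: AlphaScreen proximity between streptavidin donor and anti-FITC acceptor beads on intact substrate. Reaction: Tdp1 1 nM, substrate 15 nM final, 5 min RT after 15 min compound preincubation.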
G9a block – inhibitors of human histone lysine methyltransferase G9a | G9a H3K9 monomethylation, AlphaScreen, 2 h | Potency, µM (titrated, usually from 102 µM), usual class: inhibitors | hit rate 8.8% among 350,000 | AID 504332; also: nearly all actives have a fitted effect of over 75% in size
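Step 1: enzyme (final 20 nM) with compound, 15 min RT. Step 2: substrate peptide 500 nM and SAM 20 uM, 2 h RT. Step 3: anti-H3K9me1 antibody and AlphaScreen beads, 10 min, then plate read.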
HP1b chromo inh – blocks HP1-beta chromodomain binding to methylated histone tails. Potency, µM (highest dose often 114 µM), hits mostly inhibitors. P83916. hit rate 0.56% among 390,000. AlphaScreen HP1-beta / biotin-H3K9me3 peptide binding; also: nearly all actives have a fitted effect of over 70% in size
Target sequence (P83916 whole entry, looked up): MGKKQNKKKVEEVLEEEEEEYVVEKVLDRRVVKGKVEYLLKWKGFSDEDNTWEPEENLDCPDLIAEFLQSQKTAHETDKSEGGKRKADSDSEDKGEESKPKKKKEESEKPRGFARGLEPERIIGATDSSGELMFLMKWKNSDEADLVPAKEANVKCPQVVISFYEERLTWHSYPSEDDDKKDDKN
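Compound inhibition of the preformed complex between 50 nM HP1-beta and 50 nM biotinylated H3K9me3 peptide was read by AlphaScreen. Buffer was PBS pH 7.4 with 0.01% Tween-20. Incubations ran 30 min at room temperature, with 10 ug/mL donor/acceptor beads.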
Of the large screens only hits and unclear results are named; the others gave an inactive call. Calls follow the shape of the dose curve; as a rule, active = well fitted curve in the direction sought with a large enough effect; inconclusive = small, poorly fitted or top-dose-only effect, or another doubt; inactive = no such curve, though single readings can be large; an effect the other way counts as inactive or inconclusive.

Cc1csc(NC(=O)C2CCCCC2C(=O)O)n1 (stereo not given)	none
CC(C)c1ccc(NC2CCCN(C(=O)c3cccc(N4CCNC4=O)c3)C2)cc1 (stereo not given)	BAZ2B block inconclusive (no result: G9a block)
CCOC(=O)C(=O)N1CCC(C(=O)OC)CC1	G9a block 35µM
CCc1ccc(NC(=O)C(=O)NCc2ccccn2)cc1	none
CSc1ccc(CNC(=O)Cn2nc(C)c3c(C)n(-c4ccc(C)cc4)nc3c2=O)cc1	none
Cc1ccc(-c2c(=O)n(O)c3ccccc3[n+]2[O-])cc1	JMJD2A Tudor inconclusive, G9a block 50µM (no result: TDP1 inh)
N/C(=N\OS(=O)(=O)c1ccc(Cl)cc1)c1ccncc1	G9a block 2.51µM
COCCCn1cc(C(=O)c2cc(Br)ccc2O)cc(C#N)c1=O	none
CC(C)(C)C1=CC=C(C(C)(C)C)C(=O)C1=O	Sfp PPTase inh 1.6µM, G9a block 2.2µM (no result: JMJD2A Tudor, HP1b chromo inh)
CCOc1ccccc1C1NC(=O)NC(C)=C1C(=O)OCc1ccccc1 (stereo not given)	none (no result: TDP1 inh)
COc1cc(CNn2cn[nH]c2=S)cc(Cl)c1OCc1ccc(F)cc1	G9a block 5.62µM
CCCc1nc2ccccc2c(=O)n1/N=C/c1ccc(O)cc1	none
C/C(N)=C(/C#N)C(=O)COC(=O)c1ccc(O)cc1	none
CN(CC(=O)Nc1cccc(F)c1)C(=O)CCc1nc2ccccc2c(=O)[nH]1	G9a block 45µM (no result: Sfp PPTase inh)
Cc1[nH]nc2c1C(c1ccc(F)cc1)C(C#N)=C(N)O2 (stereo not given)	none (no result: BAZ2B block)
Clc1ccc(Cl)c(OCCN2CCCC2)c1	BAZ2B block inconclusive, JMJD2A Tudor 32µM, G9a block 50µM, HP1b chromo inh inconclusive (no result: TDP1 inh)
CCCn1c(C)nc2c(NCC(C)(C)CN(C)C)nc(C)nc21	none (no result: BAZ2B block, JMJD2A Tudor, G9a block, HP1b chromo inh)
N#CC1=C(O)C(c2ccccc2)n2c1nc(=O)c1ccccc12 (stereo not given)	BAZ2B block inconclusive, G9a block 25µM
Cc1cc(C2N=C(N)Nc3nc4ccccc4n32)c(C)n1-c1ccccc1Cl (stereo not given)	BAZ2B block inconclusive, JMJD2A Tudor inconclusive, Sfp PPTase inh 2.82µM, G9a block inconclusive
CCCC(=O)NC(c1ccccc1)c1ccc2cccnc2c1O (stereo not given)	BAZ2B block 25µM, JMJD2A Tudor 45µM (no result: TDP1 inh)
Cc1ccccc1OC(C)C(=O)Nc1ccc2c(c1)OCCO2 (stereo not given)	none
COc1ccc(C2=NO[C@@](CC(=O)O)(C(=O)Nc3ccc4c(c3)OCCO4)C2)cc1	none (no result: TDP1 inh)
Cc1cc(=O)[nH]c(SCC(=O)NCC2CCCCC2)c1C#N	none (no result: BAZ2B block)
Fc1ccc(NC(=S)N2CCN(c3ccccn3)CC2)cc1Cl	none (no result: BAZ2B block, Sfp PPTase inh, TDP1 inh, G9a block)
Cc1ccccc1-c1nn(-c2ccc(F)cc2F)cc1CNCCN(C)C	BAZ2B block inconclusive, JMJD2A Tudor inconclusive
CC(C)N1CCc2c(sc(NC(=O)c3ccc(S(=O)(=O)N(C)C4CCCCC4)cc3)c2C(N)=O)C1	JMJD2A Tudor inconclusive (no result: Sfp PPTase inh)
COC(=O)c1ccc(OCC(O)Cn2cnc3cc(C)c(C)cc32)cc1 (stereo not given)	JMJD2A Tudor inconclusive (no result: Sfp PPTase inh)
COc1cccc(N2CCN(S(=O)(=O)c3ccc4ccccc4c3)CC2)c1	none (no result: Sfp PPTase inh)
CC(C)(C)C1CCC(OC(=O)CN2CCCCC2)CC1 (stereo not given)	G9a block inconclusive
O=P(NCc1ccccc1)(OCc1ccccc1)OCc1ccccc1	none (no result: BAZ2B block, Sfp PPTase inh, TDP1 inh, G9a block)
CCOC(=O)c1cc(S(=O)(=O)N(C)Cc2ccccc2)cn1C	none
O=C(Nc1ccccc1Cl)c1cnccn1	none
CN(C)CCNC(=O)C(=O)Nc1ccc2c(c1)N(S(=O)(=O)c1cccs1)CCC2	G9a block inconclusive (no result: Sfp PPTase inh, TDP1 inh)
Cc1c(NS(=O)(=O)c2cccc(C(=O)NCc3ccco3)c2)c(=O)n(-c2ccccc2)n1C	JMJD2A Tudor 63µM (no result: BAZ2B block, Sfp PPTase inh, TDP1 inh, G9a block)
COc1cc(/C=C\C(=O)N2CCC=CC2=O)cc(OC)c1OC	none (no result: BAZ2B block, JMJD2A Tudor, HP1b chromo inh)
CNc1nc(-c2ccc([N+](=O)[O-])cc2)cs1	none
Cc1cc(NS(=O)(=O)c2ccc(NC(=O)CCSc3ccc(F)cc3)cc2)nc(C)n1	none
CCN(CC)CCNC(=O)c1ccc(NC(=O)c2cccc(S(=O)(=O)Nc3ccc(C)cc3)c2)cc1	Sfp PPTase inh 40µM, G9a block inconclusive
CCOc1ccc(N2C(=O)CC(NCCc3ccncc3)C2=O)cc1 (stereo not given)	JMJD2A Tudor inconclusive
COC(=O)c1ccc(CSc2nc3ccccc3c(=O)n2CC(C)C)o1	none
O=C(CCN1CCC(c2ccccc2)C1)c1ccccc1 (stereo not given)	BAZ2B block inconclusive (no result: G9a block)
COCCn1c(SCC(=O)NC2CCCC2)nc2c(c1=O)SCC2	none
Cc1ccccc1/C=N/n1c(-c2ccccn2)n[nH]c1=S	BAZ2B block 8.9µM, JMJD2A Tudor 3.2µM, Sfp PPTase inh 35µM, G9a block 0.89µM
C=CCn1c(SCC#N)nc2ccc(Cl)cc2c1=O	none (no result: BAZ2B block, Sfp PPTase inh, G9a block)
COc1cc(-c2noc(CCC(=O)Nc3cccnc3)n2)cc(OC)c1OC	Sfp PPTase inh inconclusive, G9a block 35µM
CCc1cccc(NC(=O)CSC2=NS(=O)(=O)c3ccccc32)c1	Sfp PPTase inh 14µM, G9a block 8.9µM
O=C1c2cccc3c([N+](=O)[O-])ccc(c23)C(=O)N1c1nccs1	G9a block inconclusive
Cc1ccc(N=Nc2cc(C)ccc2O)c(C)c1	BAZ2B block 5.62µM, JMJD2A Tudor 44.7µM, G9a block 7.94µM, HP1b chromo inh inconclusive (no result: TDP1 inh)
CCOCCCn1cc(C(=O)c2cc(Br)ccc2O)cc(C#N)c1=O	BAZ2B block 56µM
COc1ccc(NC(=O)/C(Cl)=C(/Cl)S(=O)Cc2ccc(Cl)cc2)cn1 (stereo not given)	Sfp PPTase inh 11µM, G9a block 11µM
COC(=O)Cn1c(O)c(N=NC(=O)CNC(=O)c2ccncc2)c2ccccc21	none
